PubChem BioAssay (NCATS)
Where “and” joins values, the source holds several entries; their conditions need not be identical. Equal values may be shown once. Results filed as inconclusive are left out. Where a structure was tested more than once in an assay, its records may differ in their call. A number with no mark means an inactive call. Calls of active or inactive are those of the source. The call rests on the fitted dose curve; in most records, active means well fitted inhibition curve with a large enough effect; inconclusive means small, poorly fitted or top-dose-only effect; inactive means flat fitted curve, though single readings scatter.

Tests used:
CRL-7250 = normal cell line; experiment: Cytotoxic Profiling of Annotated Libraries Using Quantitative High-Throughput Screening (AID 1296008); details: Five cell lines viability, CellTiter-Glo ATP luminescence, 48-72 h; max response: hits give low values; further: potency means the concentration at half of the fitted maximal effect; on max response: on the % scale 0 is the no-effect control and ±100 the full control effect
How it was run: (§1)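 Compounds were pin-transferred onto cells and incubated 48 or 72 hr at 37 degree Celsius, 95% humidity. CellTiter-Glo was added, plates sat 10 min at room temperature, then ATP-coupled luminescence was imaged as the viability read-out.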

HEK293 = experiment: as above; details: Five cell lines viability, CellTiter-Glo ATP luminescence, 48-72 h; max response: hits give low values
How it was run: as §1

HaCat [1] = experiment: as above; details: Five cell lines viability, CellTiter-Glo ATP luminescence, 48-72 h; max response: hits give low values
How it was run: as §1

KB-3-1 = experiment: as above; details: Five cell lines viability, CellTiter-Glo ATP luminescence, 48-72 h; max response: hits give low values
How it was run: as §1

NIH3T3 = experiment: as above; details: Five cell lines viability, CellTiter-Glo ATP luminescence, 48-72 h; max response: hits give low values
How it was run: as §1

HACAT [2] = experiment: qHTS assay to identify novel small-molecules to repurpose for Merkel cell carcinoma treatment (AID 1296009); details: MCC and control cell lines, CellTiter-Glo viability, 72 h; at 44.8 µM (top of the series) unless noted
How it was run: (§2)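 qHTS format: cells treated with library compounds in DMSO across 8 (NPC) or 11 (MIPE) concentrations. Readout after 72 hr at 37 degree celsius was CellTiter-Glo luminescence.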

HEK293T = experiment: as above; details: MCC and control cell lines, CellTiter-Glo viability, 72 h; series mostly up to 44.8 µM
How it was run: as §2
Further: nearly all actives have a fitted effect of over 60% in size.

With `CCn1c2ccccc2c2cc(CNC)ccc21` the max response (CRL-7250) was -18% and 2.31%, the Potency (HEK293) was 18.4 µM (active) and the outcome (HaCat [1]) was “inactive”. For the same compound, the max response (KB-3-1) was -23.4%, the outcome (KB-3-1) was “inactive” and the max response (NIH3T3) was -5.49%. For the same compound, the outcome (NIH3T3) was “inactive” and the outcome (HACAT [2]) was “inactive”.

With `Cc1onc(-c2ccccc2)c1C(=O)N[C@@H]1C(=O)N2[C@@H]1SC(C)(C)[C@@H]2C(=O)O` the max response (CRL-7250) was 4.38%, the outcome (CRL-7250) was “inactive” and the max response (HEK293) was 3.77% and -1.97%. For the same compound, the max response (HaCat [1]) was -3.02% and -31.5%, the outcome (KB-3-1) was “inactive” and the outcome (NIH3T3) was “inactive”.

In the case of `Cc1c(-c2ccnn2C)cc(C(=O)NCc2ccc(S(C)(=O)=O)cn2)c(=O)n1-c1cccc(C(F)(F)F)c1`, the max response (CRL-7250) is reported as 0.591% and -4.37% and 3.84%, the outcome (CRL-7250) is reported as “inactive” and the max response (HEK293) is reported as -6.6% [middle of 4 runs]. The max response (KB-3-1) was 2.1% and 7.91%, the outcome (KB-3-1) was “inactive” and the max response (NIH3T3) was 0.936% and -17.4% and -7.73%.

With `Cc1ccc(C(=O)Nc2ccc(Oc3cc4cnn(C)c4cc3-c3cn[nH]c3)c(F)c2)c(=O)n1-c1ccc(F)cc1` the Potency (CRL-7250) was 4.67 µM (active), the Potency (HEK293) was 5.8 µM (active) and 3.31 µM (active) and the Potency (HaCat [1]) was 16.6 µM (active). The Potency (KB-3-1) was 5.17 µM (active) and the Potency (NIH3T3) was 4.11 µM (active).

With `Cc1nn(C)c2c1C(c1ccc(C(F)(F)F)cc1)C(C#N)=C(N)O2` (centres undefined) the max response (CRL-7250) was 4.37%, the outcome (CRL-7250) was “inactive” and the max response (HEK293) was -4.39% and 2.32%. The max response (HaCat [1]) was -6.13% and -14.3%, the max response (KB-3-1) was 9.42% and the max response (NIH3T3) was 1.84%. The outcome (NIH3T3) was “inactive”.

In the case of `C[C@]12C=CC(=O)C=C1CC[C@@H]1[C@@H]2[C@@H](O)C[C@@]2(C)[C@H]1CC[C@]2(O)C(=O)COC(=O)CCC(=O)O`, the max response (CRL-7250) is reported as 2.71%, the max response (HEK293) is reported as -0.357% and the outcome (HaCat [1]) is reported as “inactive”. The max response (KB-3-1) was 2.8%, the outcome (KB-3-1) was “inactive” and the outcome (NIH3T3) was “inactive”. The outcome (HACAT [2]) was “inactive”.

For `CC(=O)OC(C)OC(=O)C(C)c1ccc(-c2ccccc2)c(F)c1` (centres undefined), the max response (CRL-7250) was -4.19%, the max response (HEK293) was -11.4% and the outcome (HaCat [1]) was “inactive”. For the same compound, the max response (KB-3-1) was 1.74% and -23.2%, the outcome (NIH3T3) was “inactive” and the outcome (HACAT [2]) was “inactive”.

In the case of `O=C(NC[C@H](O)CN1CCc2ccccc2C1)c1cc(NC2COC2)ncn1`, the max response (CRL-7250) is reported as -6.51% and -13.6%, the max response (HEK293) is reported as -6.86% and the max response (HaCat [1]) is reported as -0.448%. The outcome (KB-3-1) was “inactive”, the max response (NIH3T3) was -2.53% and the outcome (NIH3T3) was “inactive”.

In the case of `OC[C@H]1O[C@@H](OCCc2ccc(O)cc2)[C@H](O)[C@@H](O)[C@@H]1O`, the max response (CRL-7250) is reported as 1.66%, the max response (HEK293) is reported as -4.41% and the outcome (HaCat [1]) is reported as “inactive”. The max response (KB-3-1) was 7.2% and 9.78%, the max response (NIH3T3) was -4.78% and the outcome (HACAT [2]) was “inactive”.

In the case of `CCN[C@@H]1C[C@H](N)[C@@H](O[C@H]2OC(CN)=CC[C@H]2N)[C@H](O)[C@H]1O[C@H]1OC[C@](C)(O)[C@H](NC)[C@H]1O`, the max response (CRL-7250) is reported as -13%, the outcome (CRL-7250) is reported as “inactive” and the max response (HEK293) is reported as -0.314%. The outcome (HaCat [1]) was “inactive”, the max response (KB-3-1) was 9.12% and the outcome (KB-3-1) was “inactive”. The max response (NIH3T3) was -0.755% and 2.29% and the outcome (HACAT [2]) was “inactive”.

`CCC[C@@H]1C[C@@H](C(=O)N[C@@H]([C@H]2O[C@H](SC)[C@H](OP(=O)(O)O)[C@@H](O)[C@H]2O)[C@H](C)Cl)N(C)C1` gave a max response (CRL-7250) of -7.94%, a max response (HEK293) of -4.58% and a max response (HaCat [1]) of 4.98%. The max response (KB-3-1) was -22.3% and -12.7% and 0.837% and the outcome (NIH3T3) was “inactive”.

In the case of `Cc1cc(Nc2ncc(Cl)c(Nc3ccccc3S(=O)(=O)C(C)C)n2)c(OC(C)C)cc1C1CCNCC1`, the max response (CRL-7250) is reported as -10.6%, the Potency (HEK293) is reported as 8.2 µM (active) and 4.17 µM (active) and the outcome (HaCat [1]) is reported as “inactive”. For the same compound, the Potency (KB-3-1) was 18.4 µM (active), the Potency (NIH3T3) was 23.4 µM (active) and the outcome (NIH3T3) was “inactive”. The outcome (HACAT [2]) was “inactive”.

For `O=C(/C=C/c1ccc(O)cc1)OCC1=CC2OC(=O)C3=CO[C@@H](O[C@@H]4O[C@H](CO)[C@@H](O)[C@H](O)[C@H]4O)[C@H]1[C@@H]32` (some centres undefined), the max response (CRL-7250) was -2.07%, the outcome (HEK293) was “inactive” and the outcome (HaCat [1]) was “inactive”. The outcome (KB-3-1) was “inactive”, the max response (NIH3T3) was -2.28% and the outcome (HACAT [2]) was “inactive [at 17.4 µM]”. For the same compound, the Potency (HEK293T) was “inactive”.

For `O=C(O)[C@H]1CCCC[C@H]1C(=O)N1CCc2ccccc2[C@H]1CN1C(=O)c2ccccc2C1=O`, the max response (CRL-7250) was 1.46%, the outcome (HEK293) was “inactive” and the outcome (HaCat [1]) was “inactive”. For the same compound, the outcome (KB-3-1) was “inactive”, the max response (NIH3T3) was 2.69% and the outcome (HACAT [2]) was “inactive”. For the same compound, the Potency (HEK293T) was “inactive”.

For `COC(=O)C1=COC(O[C@@H]2O[C@H](CO)[C@@H](O)[C@H](O)[C@H]2O)/C(=C\COC(=O)c2ccc(OC3OC(CO)C(O)C(O)C3O)c(OC)c2)C1CC(=O)OCCc1ccc(O)cc1` (some centres undefined), the max response (CRL-7250) was -6.94%, the outcome (HEK293) was “inactive” and the outcome (HaCat [1]) was “inactive”. The outcome (KB-3-1) was “inactive”, the max response (NIH3T3) was 1.16% and the outcome (HACAT [2]) was “inactive [at 9.27 µM]”. For the same compound, the outcome (HEK293T) was “inactive [at 9.27 µM]”.

For `Cc1cc(O)cc(Oc2cc(C)c(C(=O)O)c(O)c2)c1`, the max response (CRL-7250) was -27.9%, the outcome (HEK293) was “inactive” and the outcome (HaCat [1]) was “inactive”. For the same compound, the outcome (KB-3-1) was “inactive”, the max response (NIH3T3) was 4.83% and the outcome (HACAT [2]) was “inactive”. The Potency (HEK293T) was “inactive”.

For `CC1CCC2(C)C(CC(O)C(O)C23CO3)C1(C)CCC1=CC(=O)OC1O` (centres undefined), the max response (CRL-7250) was -22%, the outcome (HEK293) was “inactive” and the outcome (HaCat [1]) was “inactive; activator”. For the same compound, the max response (KB-3-1) was 4.04%, the max response (NIH3T3) was 3.09% and the outcome (HACAT [2]) was “inactive; activator”. The Potency (HEK293T) was “inactive”.

For `COc1cc(C)c(C(=O)O[C@H]2[C@@H](O)[C@H](n3ccc(=O)[nH]c3=O)O[C@@H]2CO)c(OC)c1`, the max response (CRL-7250) was -3.82%, the outcome (HEK293) was “inactive” and the outcome (HaCat [1]) was “inactive”. For the same compound, the max response (KB-3-1) was -4.86%, the max response (NIH3T3) was -2.57% and the outcome (HACAT [2]) was “inactive [at 17.4 µM]”. For the same compound, the Potency (HEK293T) was “inactive”.
